Assay outcomes (PubChem BioAssay)
FadD28 FP inh – M. tuberculosis FadD28 bisubstrate binding inhibition; FadD28 bisubstrate probe binding, fluorescence polarization; inhibition, % at 12.5 µM; 360,000 tested, 0.22% active; AID 588549; in the data active = inhibition above about 8.5%, passing the limit was not always enough; inconclusive = no clear call, values can overlap the other calls
RecA splice inh – inhibitors of M. tuberculosis RecA intein splicing; P9WHJ3; cell-free RecA intein splicing, fluorescence; inhibition, % (no concentration beside the values); 290,000 tested, 0.75% active; AID 2221; in the data active = inhibition above about 30%; inconclusive = no clear call, values can overlap the other calls
Rv3671c inh – Rv3671c (M. tuberculosis) protease inhibition | P9WHR9 | inhibition, % at 5.96 µM | 320,000 tested, 0.048% active | AID 2606; in the data active = inhibition above about 38%;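 note: extracellular domain of Rv3671c used as enzyme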
Mtb bLac sens – beta-lactam sensitization of Mtb H37Rv; M. tuberculosis H37Rv growth with meropenem, percent inhibition; inhibition, % at 25 µM; 330,000 tested, 0.27% active; call rule not given here;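 note: growth measured after seven days incubation then overnight dye step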
UGM FP inh – blocks M. tuberculosis UGM enzyme; AID 504406; 320,000 tested, 0.06% active; purified UGM, fluorescence polarization probe displacement; P9WIQ1; inhibition, % at 10 µM; in the data active = inhibition above about 10%, passing the limit was not always enough; inconclusive = no clear call, values can overlap the other calls
Target sequence (P9WIQ1 whole entry, looked up): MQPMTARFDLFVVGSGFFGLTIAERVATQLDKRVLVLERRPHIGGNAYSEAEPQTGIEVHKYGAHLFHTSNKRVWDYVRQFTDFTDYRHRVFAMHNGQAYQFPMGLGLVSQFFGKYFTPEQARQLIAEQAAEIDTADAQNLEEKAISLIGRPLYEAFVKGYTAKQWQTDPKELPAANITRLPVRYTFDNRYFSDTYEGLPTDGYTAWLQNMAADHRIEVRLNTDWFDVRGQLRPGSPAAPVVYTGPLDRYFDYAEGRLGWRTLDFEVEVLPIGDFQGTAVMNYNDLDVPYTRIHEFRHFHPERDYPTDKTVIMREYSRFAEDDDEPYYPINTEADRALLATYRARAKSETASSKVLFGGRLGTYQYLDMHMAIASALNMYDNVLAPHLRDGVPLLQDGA
Mtb hypoxia rep – Mtb hypoxia fluorescent reporter inhibition | fluorescence inhibition, % (no concentration beside the values) | 300,000 tested, 0.1% active | M. tuberculosis hypoxia-regulated fluorescent reporter, fluorescence; in the data active = fluorescence inhibition mostly above about 23%, no sharp cut-off; inactive = mostly below about 17%
Of the large screens only hits and unclear results are named; the others gave an inactive call; ! = not active in a repeat. Only some compounds are listed: those with a hit (about 0.92% of all), similar ones and a draw of the others.

O=C(O)C(c1ccccc1)N1C(=O)c2ccccc2C1=O (stereo not drawn)	none
Cc1c(C(=O)OCC(=O)N(CC(C)C)c2c(N)n(Cc3ccccc3)c(=O)[nH]c2=O)oc2ccccc12	none (no result: RecA splice inh, Rv3671c inh, Mtb bLac sens, UGM FP inh)
CCC1=NN2C(=N)/C(=C\c3cccn3-c3ccc(OC)cc3)C(=O)N=C2S1	UGM FP inh 14 (no result: Mtb hypoxia rep)
COc1cc(C2C(C#N)=C(N)Oc3n[nH]c(C)c32)ccc1OC(=O)c1ccccc1 (stereo not drawn)	RecA splice inh 38
Cc1ccc(C)c(NC(=O)CN2C(=O)NC(C)(c3ccc4c(c3)OCCO4)C2=O)c1 (stereo not drawn)	Mtb hypoxia rep 33.9 (no result: RecA splice inh)
CCOc1cc(Br)cc(C(c2c(C(=O)O)[nH]c3ccccc23)c2c(C(=O)O)[nH]c3ccccc23)c1O	FadD28 FP inh 33
Cc1ccc(C2(C)NC(=O)N(CC(=O)N3CCc4ccccc43)C2=O)cc1 (stereo not drawn)	none (no result: RecA splice inh)
COc1cc(/C=C2\SC(=S)N(CC(=O)O)C2=O)ccc1OS(=O)(=O)c1ccc(C)cc1	FadD28 FP inh 9.7 (no result: RecA splice inh)
Cc1cc(C)c(-c2cc(NC(=O)COC(=O)c3ccc(C#N)cc3)n(-c3ccccc3)n2)cc1C	none
N#CC1=C(N)C(C#N)(C#N)[C@H](c2c(F)cccc2F)[C@H]2CC3(CC=C12)OCCO3	RecA splice inh 34.9
CC1CCC(C)(NS(=O)(=O)OCC(Cl)(Cl)Cl)CC1 (stereo not drawn)	none
COc1cccc(NC(=O)c2cc([N+](=O)[O-])ccc2NC(=O)CNCC2CCCO2)c1 (stereo not drawn)	none
Nc1c(C(=O)O)ccc2c1C(=O)c1ccccc1C2=O	none
CCOc1c2ccc(C(=O)NCc3ccccc3OC)cc2nn1CC	none
COc1cccc2c1C(=N)c1c(O)c3c(c(O)c1C2=O)CC(O)(C(C)=O)CC3OC1CC(N)C(O)C(C)O1 (stereo not drawn)	none (no result: RecA splice inh, Rv3671c inh, Mtb bLac sens, UGM FP inh, Mtb hypoxia rep)
Cn1c(=O)c2c(nc(OC/C=C/c3ccccc3)n2C)n(C)c1=O	none
Cc1ccccc1N(Cc1cc(=O)[nH]c2ccccc12)C(=O)CCl	RecA splice inh 48.3, Mtb bLac sens inconclusive (no result: Mtb hypoxia rep)
CCOC(=O)c1[nH]c2ccccc2c1NC(C)=O	none
O=C(OCC(=O)c1ccc(Cl)s1)c1cncc(Br)c1	Mtb hypoxia rep 29 (no result: RecA splice inh)
CC1=NNC(=O)/C1=C\c1cn(-c2ccccc2)nc1-c1ccc(Cl)cc1	RecA splice inh 89.9
COc1ccccc1C1/C(=C(/O)c2ccccc2)C(=O)C(=O)N1CC(C)O (stereo not drawn)	FadD28 FP inh 10 (no result: Mtb hypoxia rep)
CCc1sc(/C=C(/C#N)C(N)=S)cc1[N+](=O)[O-]	FadD28 FP inh 18 (no result: RecA splice inh, Rv3671c inh, Mtb bLac sens, UGM FP inh)
COc1ccc(NC(=S)NNc2ccc(S(=O)(=O)Nc3ccccc3C(=O)O)cc2[N+](=O)[O-])cc1	FadD28 FP inh 22.5
Cn1cnc([N+](=O)[O-])c1Oc1ccc2ccccc2c1	RecA splice inh 36
O=C(O)c1cc(O)c2c(c1)C(=O)c1cc(O)cc(O)c1C2=O	FadD28 FP inh 13 (no result: Mtb hypoxia rep)
CN(Cc1ccccc1)C(=O)N[C@@H](Cc1ccccc1)C(=O)O	none
CCCC1=NN2C(=N)/C(=C\c3ccc(SCc4ccco4)o3)C(=O)N=C2S1	FadD28 FP inh 14 (no result: Mtb hypoxia rep)
O=C(O)CCCNc1cc(N2CCN(C(=O)c3ccco3)CC2)c2noc3c2c1C(=O)c1ccccc1-3	FadD28 FP inh 18 (no result: Mtb hypoxia rep)
CCOC(=O)c1c(NC(=O)/C=C/C(=O)O)sc(C)c1-c1ccc(C(C)(C)C)cc1	none (no result: RecA splice inh)
Cc1ccc(C)n1C(CC(=O)O)c1ccc(C#N)cc1 (stereo not drawn)	FadD28 FP inh 11
CCOC(=O)c1[nH]c(C)c(C(=O)OCC(=O)NC(C)c2ccc(F)cc2)c1C (stereo not drawn)	none (no result: RecA splice inh)
Nc1cc(Cl)c2nonc2c1[N+](=O)[O-]	Mtb hypoxia rep 40 (no result: RecA splice inh)
O=C(O)c1cccc2cc(-c3ccccc3)oc(=O)c12	none (no result: FadD28 FP inh)
O=c1cc2oc3cc(O)c(O)cc3c(-c3ccccc3O)c-2cc1O	FadD28 FP inh 80.9 (no result: RecA splice inh, Rv3671c inh, Mtb bLac sens, UGM FP inh)
CCN(CC)c1ccc2c(-c3ccc(S(=O)(=O)O)cc3S(=O)(=O)[O-])c3ccc(=[N+](CC)CC)cc-3oc2c1	FadD28 FP inh 135, Rv3671c inh active, UGM FP inh 93, Mtb hypoxia rep 39
Cc1cccc(N2C(=O)c3cccc4cccc(c34)C2=O)c1	none
Cn1nnnc1Sc1ncnc2scc(-c3ccc(F)cc3)c12	RecA splice inh 32
CSc1ccc(/C=N/Nc2cccc(C(=O)O)c2)cc1	FadD28 FP inh 13 (no result: RecA splice inh, Rv3671c inh, Mtb bLac sens, UGM FP inh, Mtb hypoxia rep)
Cc1ccc(SCc2cc(=O)n3[nH]c(C)nc3n2)cc1	none (no result: Mtb hypoxia rep)
NC(=O)C1CCN(c2nc(-c3ccc4occc(=O)c4c3)cs2)CC1	none (no result: RecA splice inh)
O=C(CSc1nnc(SCc2ccc(Cl)cc2)s1)NN=Cc1ccc(Cl)cc1Cl	none (no result: FadD28 FP inh, RecA splice inh, Rv3671c inh, Mtb bLac sens, UGM FP inh)
O=C(NCC1CCCO1)c1cccc2c1C(=O)c1ccc(N3CCC(Cc4ccccc4)CC3)cc1S2(=O)=O (stereo not drawn)	UGM FP inh 19.0 (no result: RecA splice inh, Mtb hypoxia rep)
O=C1NN(c2ccc(Cl)cc2)C(=O)/C1=C\c1ccc(-c2cccc(C(=O)O)c2)o1	FadD28 FP inh 23 (no result: RecA splice inh, Rv3671c inh, Mtb bLac sens, UGM FP inh)
CCOC(=O)CC(c1ccc(N)cc1)n1c(C)ccc1C (stereo not drawn)	none
COC(=O)C1=C(C(=O)OC)C2N(C)c3ccccc3[C@@]23CC(C(=O)OC)N(C(=O)CC(C)C)C3=N1 (stereo partly drawn)	none (no result: FadD28 FP inh, RecA splice inh, Rv3671c inh, Mtb bLac sens, UGM FP inh)
O=C(O)c1cc(-c2ccco2)nc2ccc(Br)cc12	FadD28 FP inh 29!
Cc1ccc(OCC(=O)Nc2cc(C(=O)O)cc(C(=O)O)c2)cc1C	none
Cc1ccc(F)cc1NC(=O)CN1C(=O)NC(C)(c2ccc3c(c2)OCCO3)C1=O (stereo not drawn)	none (no result: RecA splice inh)
O=C(NCCc1ccc(Cl)cc1)c1ccc(CNc2c(N3CCOCC3)c(=O)c2=O)cc1	Mtb hypoxia rep 42
O=[N+]([O-])c1c(NCCCO)cc(Sc2ccc(Cl)cc2)c2nonc12	none
COc1ccc(NC(=O)COC(=O)Cc2ccsc2)c(OC)c1	none (no result: RecA splice inh)
c1ccc(Cn2nnnc2C(c2cccnc2)N2CCN(C3CCCCC3)CC2)cc1 (stereo not drawn)	none
CC1=NN(c2ccc(C)cc2C)C(=O)C1C(c1ccccc1O)C1C(=O)N(c2ccc(C)cc2C)N=C1C (stereo not drawn)	RecA splice inh 78
O=C(Nc1cccc([N+](=O)[O-])c1)NC1CCCCCCC1	FadD28 FP inh 18 (not shown: Rv3671c inh, Mtb hypoxia rep)
COc1ccc(NC(=O)c2cccc(N3C(=O)c4cccc([N+](=O)[O-])c4C3=O)c2)cc1	none
CCCCn1c(N)c(N(CCOC)C(=O)c2cc3ccccc3cc2OC)c(=O)[nH]c1=O	none
O=C1NC(=S)S/C1=C\c1ccc(SCc2ccco2)o1	FadD28 FP inh 45 (no result: RecA splice inh, Mtb hypoxia rep)
CCCCCCCCCCn1c2c(c(=N)c3c1CCC3)CCC2	RecA splice inh 31.7
CCN(CC)c1ccc(/C=N/NC(=O)c2ccc3nc[nH]c3c2)cc1	FadD28 FP inh 31 (no result: Mtb hypoxia rep)
CCC(=O)NC(NC(=S)Nc1cccc2cccnc12)C(Cl)(Cl)Cl (stereo not drawn)	none
CC1(C)C(c2cccs2)=[N+]([O-])C2(CCCCCC2=NNC(N)=S)N1O (stereo not drawn)	none (no result: FadD28 FP inh, RecA splice inh, Rv3671c inh, Mtb bLac sens, UGM FP inh)
O=C(COC(=O)c1ccccc1)NC12CC3CC(CC(C3)C1)C2	none (no result: RecA splice inh)
CC(C)n1c(O)c(N=Nc2ccc(Cl)c(C(=O)O)c2)c2ccccc21	FadD28 FP inh 11
COc1ccc(N2C(=O)/C(=C\c3ccco3)N=C2SCC(=O)NC(C)(C)C)cc1Cl	RecA splice inh 38 (no result: UGM FP inh)
c1ccc2[nH]c3cc4ncnc4cc3nc2c1	RecA splice inh 60 (not shown: Mtb hypoxia rep)
